# Assay results published in the supplement of paper PMC5919970.
# Where a name gives a salt, the structure may show the parent alone. Over roughly 2,000 compounds, “fractional viability relative to vehicle” has its median near 0.92; the lowest 2% begin near 0.11. The sample holds the lowest values, similar compounds and a random draw of the others, so the mix is not that of the screen.
# Tested on: TYKNU
# Experiment: fractional viability relative to vehicle; TYKNU is a high-grade serous ovarian cancer line; higher = less growth inhibition
# Conditions: 72 h, genotype: OPA1 knockout (sgOPA1 #2)
# How it was run: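 TYKNU control cells or lentiCRISPRv2 knockout derivatives were seeded at 500 cells per well into drug-stamped 384-well plates holding a ~2100-compound library at 2 or 10 μM, in duplicate. Cells were grown at 37 °C in 5% CO2 in RPMI 1640 with 10% FBS, and drug treatment lasted 72 h. Viability was read by Cell Titer Glo luminescence. Duplicate treatment wells were averaged and normalised to duplicate control wells from the same plate position.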
Structure (SMILES),fractional viability (2uM),fractional viability (10uM)
COc1ccc(CCc2nc3cc(-c4c(C)noc4C)ccc3n2C[C@H](C)N2CCOCC2)cc1Cl,0.813,0.639
COc1cc2nc(N3CCCC3)nc(NCCCCCN3CCCC3)c2cc1OC,0.679,0.0949
CCCCN1CCCC[C@H]1C(=O)Nc1c(C)cccc1C [Levobupivacaine HCl],1.06,0.949
CC(=O)Nc1ccccc1 [Acetanilide],0.946,0.905
COc1cc2nc(N3CCN(C(=O)C4CCCO4)CC3)nc(N)c2cc1OC (configuration not stated) [Terazosin HCl],1.14,1.15
CN1CCC(CNc2ccc3ncc(-c4cccc(OC(F)(F)F)c4)n3n2)CC1 [SGI-1776 free base],0.888,0.107
CN(C)Cc1cccc(N/C(=C2\C(=O)Nc3cc(C(N)=O)ccc32)c2ccccc2)c1,0.93,0.993
CN1CCN(c2ccc(C(=O)Nc3n[nH]c4ccc(Cc5cc(F)cc(F)c5)cc34)c(NC3CCOCC3)c2)CC1 [Entrectinib (RXDX-101)],0.712,0.113
O=C(COc1ccc(Cl)cc1)NC1CCC(NC(=O)COc2ccc(Cl)cc2)CC1 (stereo not drawn) [ISRIB (trans-isomer)],1.09,0.976
O=C(Cc1cccc(OC(F)(F)F)c1)Nc1ccc(CCCCc2nnc(NC(=O)Cc3ccccn3)s2)nn1,0.25,0.2
NC(=O)N/N=C/c1ccc([N+](=O)[O-])o1 [Nitrofural],1.55,1.47
Clc1ccc(C2(c3ccc(-c4cn[nH]c4)cc3)CCNCC2)cc1,1.03,0.554
O=[N+]([O-])c1ccc(Nc2nc(N3CCOCC3)nc(N3CCOCC3)n2)cc1,0.893,0.934
Cc1cc(C(N)=O)ccc1-n1c(CCC(=O)O)ccc1-c1ccc(-n2ccnc2)cc1,0.877,0.84
C=CC(=O)Nc1cccc(Sc2nc(Nc3ccc(N4CCN(C)CC4)cc3)ncc2Cl)c1,1.31,0.1
COc1cc2ncnc(Nc3ccc(O)c(Br)c3)c2cc1OC,1.37,1.19
CC(=O)N1c2ccc(-c3ccc(C(=O)O)cc3)cc2[C@H](Nc2ccc(Cl)cc2)C[C@@H]1C,0.529,0.337
CC(C)(Cc1ccc2ccccc2c1)NC[C@@H](O)COc1cccc(Cl)c1C#N,1.06,0.0653
Cc1cc(/N=N/c2ccc(S(=O)(=O)Nc3ccccn3)cc2)c(N)cc1O,0.89,0.64
O=C1O[C@H]([C@@H](O)CO)C([O-])=C1O.[Na+] [Sodium ascorbate],1.02,0.95
CCCCC(C=O)NC(=O)C(CC(C)C)NC(=O)C(CC(C)C)NC(C)=O (configuration not stated),0.8,0.939
C[C@H](NC(=O)[C@@H](O)c1cc(F)cc(F)c1)C(=O)N[C@@H]1C(=O)N(C)c2ccccc2-c2ccccc21,1.2,1.02
COc1ccc(-c2nc(N3CCOCC3)c3sc(CN(C)c4ncc(C(=O)NO)cn4)cc3n2)cn1,0.118,0.115
CC(C)Nc1cc(-c2c[nH]c(C(=O)N[C@H](CO)c3cccc(Cl)c3)c2)c(Cl)cn1,0.453,0.36

Structure (SMILES),fractional viability (2uM),fractional viability (10uM)
COc1cc2nc(N3CCN(C(=O)C4COc5ccccc5O4)CC3)nc(N)c2cc1OC (configuration not stated) [Doxazosin Mesylate],1.1,1.22
Cc1ccc(-n2sc(=O)n(Cc3ccc(F)cc3)c2=O)cc1,0.801,0.457
CCOc1cn(-c2ccc(F)cc2C)nc1C(=O)Nc1ccc(Oc2ccnc3cc(OC)c(OC)cc23)c(F)c1,0.919,0.773
Cc1ccc(S(=O)(=O)/C=C/C#N)cc1,0.121,0.09
C=CC(=O)Nc1cccc(Oc2nc(Nc3ccc(N4CCN(C)CC4)cc3)ncc2Cl)c1,0.825,0.5
Cc1nc2c(O)cccc2c(=O)[nH]1,0.925,0.903
N#CC(=C(/N)Sc1ccccc1N)/C(C#N)=C(\N)Sc1ccccc1N,1.36,1.25
CC[C@@]1(O)C(=O)OCc2c1cc1n(c2=O)Cc2cc3cc(O)ccc3nc2-1 [(S)-10-Hydroxycamptothecin],0.179,0.157
C=CCNC1=C2C[C@@H](C)C[C@H](OC)[C@H](O)[C@@H](C)/C=C(\C)[C@H](OC(N)=O)[C@@H](OC)/C=C\C=C(/C)C(=O)NC(=CC1=O)C2=O [17-AAG (Tanespimycin)],0.652,0.468
CN(C)c1ccc(C(=C2C=CC(=[N+](C)C)C=C2)c2ccc(N(C)C)cc2)cc1 [Crystal Violet],0.323,0.0953
Cc1cc(C)cc(C(=O)NOCCCCCC(=O)NO)c1,0.355,0.188
COCC(=O)NC/C=C/c1ccc2ncnc(Nc3ccc(Oc4ccc(C)nc4)c(C)c3)c2c1,1.29,1.17
C=C1/C(=C\C=C2/CCC[C@]3(C)[C@@H]([C@H](C)CCCC(C)(C)O)CC[C@@H]23)C[C@@H](O)C[C@@H]1O [Calcitriol],0.965,0.937
CC1(C)CC[C@]2(NC(=O)C(C)(F)F)CC[C@]3(C)[C@H](C(=O)C=C4[C@@]5(C)C=C(C#N)C(=O)C(C)(C)[C@@H]5CC[C@]43C)[C@@H]2C1 [Omaveloxolone (RTA-408)],0.166,0.0407
COc1nccc(-c2c(-c3ccc(F)cc3)ncn2C2CCC(O)CC2)n1 (configuration not stated),0.999,0.786
C1=N/C2=N/c3ccc(OCCN4CCCC4)c(c3)COC/C=C/COCc3cccc(c3)C(=C1)N2 [Pacritinib (SB1518)],0.318,0.0734
CN(C)C(=O)c1ccc(S(=O)(=O)c2ccc(NC(=O)[C@@](C)(O)C(F)(F)F)c(Cl)c2)cc1,0.83,0.753
C[C@@]1(c2cc(-c3cncnc3)c(F)cc2F)CCSC(N)=N1,1.12,0.948
CCCCCCCCCCCCCCCCn1cc[n+](Cc2ccccc2)c1C,0.363,0.0434
O=C(c1ccc(Nc2nccc(-c3cc4ccccc4s3)n2)cc1)N1CCC(N2CCCC2)CC1 [IKK-16 (IKK Inhibitor VII)],0.74,0.0971
C=CC(=O)Nc1cccc(C)c1Nc1ncc2cc(-c3c(Cl)c(OC)cc(OC)c3Cl)ccc2n1,0.676,0.37
CS(=O)(=O)c1ccc(-c2nnc(/C=C/c3nnc(-c4ccc(C#N)cc4)o3)n2-c2ccccc2Cl)nc1,1.11,1.03
CCN(CC)CCCC(C)Nc1nc(C)cc(Nc2ccc3nc(C)cc(N)c3c2)n1 (configuration not stated),0.891,0.898
CCc1ccc(OCc2ccccc2C(=O)Nc2ccc3nc(C)cc(N)c3c2)cc1,0.16,0.0251

Structure (SMILES),fractional viability (2uM),fractional viability (10uM)
C=CCc1ccc(O)c(-c2ccc(O)c(CC=C)c2)c1 [Honokiol],0.957,1.01
C#CC[C@H](c1nc2cc(Cl)ccc2c(=O)n1Nc1ccccc1)N(CCCN)C(=O)c1cccc(Cl)c1F,0.562,0.0443
COc1ccc(C2=N[C@H](c3ccc(Cl)cc3)[C@H](c3ccc(Cl)cc3)N2C(=O)N2CCNC(=O)C2)c(OC(C)C)c1 [Nutlin-3b],0.806,0.737
N#Cc1c(NC(=O)c2cccc3ccccc23)sc2c1CCCC2 [JNK Inhibitor IX],0.428,0.386
COc1cc(/C=C/C(=O)N2CCN(CC(=O)N3CCCC3)CC2)cc(OC)c1OC [Cinepazide maleate],0.929,0.991
Cc1[nH]c(/C=C2\C(=O)Nc3ccc(S(=O)(=O)N(C)c4cccc(Cl)c4)cc32)c(C)c1C(=O)N1CCN(C)CC1,1.37,0.133
COc1cc2nc(N3CCCN(C)CC3)nc(NC3CCN(Cc4ccccc4)CC3)c2cc1OC,0.506,0.0546
Cc1ccc(-c2c(-c3nn(C)c4ncnc(N5CC[C@H](N6CCCCC6)C5)c34)cnn2C)cc1,0.983,1.09
CNc1nc(Nc2cn(C(C)(C)C#N)nc2C)ncc1C(F)(F)F,0.801,0.885
CC(C)[C@H](N)C(=O)OCC(CO)OCn1cnc2c(=O)[nH]c(N)nc21 (some centres not stated) [Valganciclovir HCl],0.846,0.832
Cc1ccc(C(=O)Nc2ccc(CN3CCN(C)CC3)c(C(F)(F)F)c2)cc1C#Cc1cnc2cccnn12,0.67,0.106
N[C@H]1CC[C@H](N[C@@H]2C[C@H]2c2ccccc2)CC1,0.794,0.89
CC1(C)CCC2=C(O1)c1ccccc1C(=O)C2=O [Beta-Lapachone],0.202,0.0483
COc1cc(Nc2c(C#N)cnc3cc(OCCCN4CCN(C)CC4)c(OC)cc23)c(Cl)cc1Cl [Bosutinib (SKI-606)],0.995,0.284
COc1ccc(C[C@H](NC(=O)[C@H](C)NC(=O)CN2CCOCC2)C(=O)N[C@@H](Cc2ccccc2)C(=O)[C@@]2(C)CO2)cc1,0.149,0.144
COc1ccc([C@H]2CNC(=O)C2)cc1OC1CCCC1 [S- (+)-Rolipram],1.2,1.04
CC(C)NCC(O)COc1cccc2ccccc12 (configuration not stated) [Propranolol HCl],0.809,1.12
CCC[C@H](N[C@H]1CCc2cc(F)cc(F)c2C1)C(=O)Nc1cn(C(C)(C)CNCC(C)(C)C)cn1,0.786,0.87
C=CC(=O)Nc1cc(Nc2nccc(-c3c[nH]c4ccccc34)n2)c(OC)cc1N(C)CCN(C)C,0.542,0.0815
CC(=O)[C@@]1(O)CC[C@H]2[C@@H]3CCC4=CC(=O)CCC4=C3[C@@H](c3ccc(N(C)C)cc3)C[C@@]21C [Ulipristal],0.841,1.07
O=C(NNc1ccccc1)c1ccncc1,0.769,0.792
Nc1nc(=S)c2ncn([C@H]3C[C@H](O)[C@@H](CO)O3)c2[nH]1,1.03,0.763
C[C@H](CCC(=O)NCCS(=O)(=O)O)[C@H]1CC[C@H]2[C@@H]3[C@@H](O)C[C@@H]4C[C@H](O)CC[C@]4(C)[C@H]3CC[C@]12C [Sodium Tauroursodeoxycholate (TUDC)],0.832,0.834
